Screens (PubChem BioAssay)
Shown are actives, neighbours in structure and some others; about 7.3% of the full set was active somewhere.
HCMV antiviral = blocks human cytomegalovirus replication; HFF cells, HCMV-luciferase reporter, 72 h; stronger effect = lower value; activity change, negative = inhibition, % at 57.5 µM; 410,000 compounds, 4.5% hits; AID 1259415; in the data active means activity change below about -60%; inconclusive means no clear call, values can overlap the other calls; inactive means above about -39%
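Two-dose cell screen: HFF monolayers treated with compounds and infected with luciferase-expressing HCMV at 1 PFU/cell, 72 h at 37C, then lysed for luciferase measurement.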
FMDV antiviral = foot and mouth disease virus antiviral activity | FMDV antiviral cell-based qHTS | Potency, µM (top dose mostly 57.9 µM), for the others: at the top dose activity change, negative = inhibition, usual class: inhibitors | 410,000 compounds, 1.2% hits; calls by dose curve; tested in HEK293T cells; further: read-out not given here; potency means the concentration at half of the fitted maximal effect; nearly all actives have a fitted effect of over 45% in size
HCV inhibitor = inhibitors of hepatitis C virus infection | Huh7.5.1 HCVcc-Cre infection, luciferase reporter, 44 h | Potency, µM (series often up to 41.8 µM), for the others: top-dose activity change, negative = inhibition, usual class: inhibitors | 340,000 compounds, 3.4% hits | AID 651820; active means well fitted inhibition curve with a large enough effect; inconclusive means small, poorly fitted or top-dose-only effect, or another doubt; inactive means no such curve, though single readings can be large or run the other way; further: potency means the concentration at half of the fitted maximal effect
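Infectious HCV cell culture screen: compound-treated cells (1,000/well, pre-plated 4 h) are infected with HCVcc-Cre at roughly 0.5 moi and grown 44 h. Infection is quantified by luciferase signal after 15 min substrate incubation at room temperature.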
Vaccinia mCherry = inhibitors of vaccinia virus infection (mCherry reporter signal); Vaccinia virus mCherry reporter infection, fluorescence; Potency, µM (highest dose often 36.5 µM), inactives show top-dose activity change, negative = inhibition, most hits filed as inhibitors; 310,000 compounds, 0.63% hits; calls by dose curve; tested in A549 cells; further: potency means the concentration at half of the fitted maximal effect; nearly all actives have a fitted effect of over 35% in size
VACV Venus inh = vaccinia inhibition (Venus reporter); Vaccinia virus Venus reporter expression, fluorescence; Potency, µM (titrated, usually from 36.5 µM), without a hit: top-dose activity change, negative = inhibition, hits mostly inhibitors; 330,000 compounds, 0.46% hits; calls by dose curve; tested in A549 cells; further: potency means the concentration at half of the fitted maximal effect; nearly all actives have a fitted effect of over 30% in size
* = called active by the depositor; i = inactive; ? = inconclusive; . = not tested or not shown; ! = repeats disagree; [ ] = remark or other dose. On the % scale 0 is the no-effect control and ±100 the full control effect.

SMILES	HCMV antiviral	FMDV antiviral	HCV inhibitor	Vaccinia mCherry	VACV Venus inh
COc1cccc(OC)c1OCCOc1ccc(C(=O)c2ccccc2)cc1	-66*	32µM*	?	i	-13%
O=C(NCCc1csc(-c2cccnc2)n1)c1c(F)cccc1F	?	12%	11µM*	-5%	-14%
COc1ccc(NC(=O)Nc2ccccc2OCc2cc(=O)n3ccccc3n2)c(OC)c1	-29	12%	.	-1%	-16%
O=C(c1ccccc1F)N(Cc1cc2cc3c(cc2nc1N1CCOCC1)CCC3)CC1CCCO1 (stereo unspecified)	.	16%	.	-15%	-7%
COc1cc(OC)c(NC(=O)CN2C(=O)CCn3nc(-c4cccn4C)cc32)cc1Cl	-4	5%	.	-17%	-11%
CCOC(=O)N1CCC(Nc2c(N3CCN(c4cc(Cl)ccc4C)CC3)c(=O)c2=O)CC1	?	0%	10µM*	5%	-1%
C[C@]12CC[C@H](O)C[C@H]1CC[C@@H]1[C@@H]2C[C@@H](O)[C@]2(C)[C@@H](C3=CC(=O)OC3)CC[C@]12O	-100*	?	0.56µM*	1.1µM*	1.1µM*
CCOC(=O)c1cc(-c2ccccc2)n(CCC(=O)Nc2ccc(C(F)(F)F)cc2)c1C	-98*	?	.	-30%	-24%
c1ccc(Cn2nnc3c(N4CCc5ccccc5C4)ncnc32)cc1	-6	-9%	-24%	-21%	-12%
COc1ccccc1N1CCN(CC(=O)Nc2ccc(CN3CCCCC3)cc2)CC1	-30	.	?	-2%	-15%
O=C([C@@H]1[C@@H](CO)[C@@H]2Cn3c(cccc3=O)[C@H]1N2Cc1cccc(Cl)c1)N1CCOCC1	-7	.	.	.	.
Cc1ccc(Cl)cc1N1CCN(C(=O)COc2ccc(S(=O)(=O)NC(C)C)cc2)CC1	-89*	?	10µM*	?	?
O=C(NCc1ccccc1Cl)c1ccc(NC(=O)c2nsc3ccccc23)cc1	23	-8%	.	-8%	-12%
Cc1ccc(CC(=O)NO)cc1	.	.	.	-9%	-12%
CCCCCCNC(=O)c1cc(S(=O)(=O)N2CCc3ccccc32)ccc1F	-69*	-14%	4%	.	.
CCC(CC)C(=O)Oc1c(Sc2ccccc2[N+](=O)[O-])c(C)nn1C(C)(C)C	4	?	4%	-28%	-16%
COc1ccc(-n2cnc3ccccc32)cc1	-74*	.	-18%	-18%	0%
CCn1cc([N+](=O)[O-])c(C(=O)Nc2ccn(C34CC5CC(CC(C5)C3)C4)n2)n1	-32	-22%	10%	-18%	-16%
CCN(C(=O)COc1cc(=O)n(C)c2ccccc12)c1cccc(Cl)c1	-90*	-29%	-20%	.	.
COc1ccc(-n2c(SCC(N)=O)nc3sc4c(c3c2=O)CCC4)cc1	1	-24%	10µM*	-6%	0%
Cc1ccc(CN(C(=O)COc2cccc([N+](=O)[O-])c2)c2ccccn2)o1	?	-10%	.	-7%	10%
CN(C(=S)Nc1ccc(SC(F)F)cc1)C(c1ccccc1)c1ccccc1	-72*	-13%	?	.	.
COCCCNC(=O)N1CCN(c2nnc(C)c3c(C)n(-c4ccc(Cl)cc4)nc23)CC1	2	-22%	.	8.9µM*	?
O=C1C(=O)c2ccccc2-c2ccccc21	-101*	5.6µM*	2.8µM*	2.8µM*	4.5µM*
Cc1ccc(N=C2NC(=O)/C(=C\c3ccsc3)S2)c(C)c1	-72*	4%	-23%	-19%	-28%
SMILES	HCMV antiviral	FMDV antiviral	HCV inhibitor	Vaccinia mCherry	VACV Venus inh
Cc1ccc(C)c(Nc2nc3c(S(=O)(=O)c4ccc(C(C)C)cc4)nnn3c3ccsc23)c1	-71*	-7%	.	-28%	-27%
CC(=O)N1CCC[C@H]1C(=O)NCC1Cc2cc(F)cc(-c3ccc(F)c(C)c3)c2O1 (stereo partly specified)	.	2%	.	-14%	-2%
CCNc1nc(NCC)nc(N(C#N)CCOc2ccccc2)n1	24	-16%	-5%	.	.
Cc1c(N)nc([C@H](CC(N)=O)NC[C@H](N)C(N)=O)nc1C(=O)N[C@H](C(=O)N[C@H](C)[C@@H](O)[C@H](C)C(=O)N[C@H](C(=O)NCCc1nc(-c2nc(C(=O)NCCCCN=C(N)N)cs2)cs1)[C@@H](C)O)[C@@H](O[C@@H]1O[C@@H](CO)[C@@H](O)[C@H](O)[C@@H]1O[C@H]1O[C@H](CO)[C@@H](O)[C@H](OC(N)=O)[C@@H]1O)c1cnc[nH]1	.	-3%	.	i	-27%
Cc1cc(Br)c(NC(=O)COn2nnc3ccc(S(C)(=O)=O)cc32)c(Br)c1	-30	-23%	0%	i	-12%
C#CCNc1cccc2c1S(=O)(=O)N[C@H](C)CO2	15	.	.	.	.
CCOc1ccc(OCc2ccc(C(=O)N/N=C(\C)c3ccccn3)cc2)cc1	-85*	-18%	?	1.8µM*	?
